Screens from PubChem.
D1 PAM = potentiators of human D1 dopamine receptor | HEK293 TREx D1 cells, calcium flux, dopamine EC20 potentiation | potentiation, % at 10 µM | hit rate 0.036% among 360,000; in the data active = potentiation above about 30%
Target sequence (P21728 whole entry, looked up): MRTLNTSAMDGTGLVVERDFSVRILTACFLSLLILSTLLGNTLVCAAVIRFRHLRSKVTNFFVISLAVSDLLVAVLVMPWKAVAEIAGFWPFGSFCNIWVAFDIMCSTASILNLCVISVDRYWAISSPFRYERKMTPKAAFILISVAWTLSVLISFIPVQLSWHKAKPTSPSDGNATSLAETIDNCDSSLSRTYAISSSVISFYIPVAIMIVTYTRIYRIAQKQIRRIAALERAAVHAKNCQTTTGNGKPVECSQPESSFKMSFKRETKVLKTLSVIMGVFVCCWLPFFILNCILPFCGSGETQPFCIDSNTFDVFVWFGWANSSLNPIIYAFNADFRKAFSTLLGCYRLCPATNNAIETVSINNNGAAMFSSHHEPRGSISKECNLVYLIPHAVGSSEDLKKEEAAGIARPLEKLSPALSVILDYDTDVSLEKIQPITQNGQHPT
DRD3 agonist = D3 dopamine receptor (human) agonism; P35462; D3R DiscoveRx beta-arrestin cells, luminescence, 90 min; max activation, %; hit rate 0.58% among 410,000; AID 652048; in the data active = max activation above about 30%
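Agonist-mode cell screen: cells plated at 1500/well and incubated overnight at 37 °C, then exposed to library compounds for 90 min at 37 °C. Detection reagent was added for 30–60 min at room temperature, and luminescence was read.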
D1 ag = activates the human D1 dopamine receptor; P21728; HEK293 T-REx D1 cells, calcium flux, agonist mode; activation, % at 2 µM; hit rate 1% among 360,000; in the data active = activation above about 30%
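Agonism was scored from calcium flux recorded over 180 s (1 read/s) after pintool compound addition, following a 10-cycle baseline. Cells were inducible force-coupled HEK293 TREx D1, plated overnight at 30 C and loaded with no-wash calcium dye.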
D1 antagonist = blocks dopamine activation of the human D1 receptor; P21728; HEK293 TREx D1 cells, calcium flux, dopamine EC80; active compounds read low; activity change, negative = inhibition, % at 10 µM; hit rate 3.2% among 360,000; in the data active = activity change below about -30%
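Cells carrying a force-coupled, tetracycline-inducible human D1 receptor report calcium flux. Each well gets a 10 s baseline, compound with 180 s monitoring, then an EC80 dopamine stimulus with a second 180 s kinetic read.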
D3 antag = D3 dopamine receptor (human) antagonism | P35462 | D3R cells, DiscoveRx beta-arrestin luminescence, antagonist mode; active compounds read low | max response, negative = inhibition, % | hit rate 2.5% among 360,000 | AID 652054; in the data active = max response below about -50%; inconclusive = no clear call, values can overlap the other calls
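Cells plated overnight at 1500 cells/well, then exposed to library compounds with dopamine controls for 90 minutes at 37 degrees C. DiscoveRx reagent added for 30–60 minutes at room temperature; luminescence read, quantitative HTS format.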
Numbers stand for hits; . = inactive; ? = inconclusive; / = no result given; ! = repeats disagree. This is a sample that favours compounds with a hit; in the whole collection about 6% have one here.

SMILES | D1 PAM | DRD3 agonist | D1 ag | D1 antagonist | D3 antag
O=S(=O)(Nc1nc(-c2sccc2Cl)cs1)c1cc(Cl)ccc1Cl | / | . | / | / | -85.8
O=C(N/N=C/c1c[nH]c2ccccc12)c1cc(-c2ccc(-c3ccccc3)cc2)n[nH]1 | . | 35 | . | . | .
CCCCCn1nc(-c2ccccc2)c2nc3ccccc3nc21 | . | . | 37 | . | .
CCCCOc1ccc(OC(=O)c2sc3ncn(Cc4cccc(F)c4)c(=O)c3c2C)cc1 | . | . | . | . | /
COc1ccc(CCNc2nc(-c3ccc(OC)c(OC)c3)cc(C(F)(F)F)n2)cc1OC | . | 38 | . | . | /
CC(C)C[C@H]1CN([C@@H](Cc2ccc(O)cc2)CN2CCCC2CN2C(=S)NC[C@@H]2Cc2ccccc2)C(=S)N1CC1CCCCC1 (some centres undefined) | / | . | / | / | -51
COc1cccc(CNc2nc3ccccc3n2CCN2CCCCC2)c1OC | . | . | . | . | -67
CCCN1CCN(CCCNC(=O)Cn2c(-c3cccs3)cc3cc(Cl)ccc32)CC1 | . | . | 35.4 | . | /
O=C(c1ccc(F)cc1)C1CCN(Cc2ccc(F)cc2)CC1 | . | . | . | . | -88
COc1ccc2c(C)c(Cl)c(=O)oc2c1 | . | . | . | . | .
Cc1nc(CC(=O)Nc2ccc(N(C)C)cc2)cs1 | . | . | . | . | /
C/C=C/c1ccc(OC(C)=O)c(OC)c1 | . | . | . | . | .
O=C(NC1CCN(Cc2ccccc2)CC1)c1ccccc1OCc1ccccc1Cl | . | . | . | -38 | -105
Cc1nc(N2CCN(C(=O)c3ccco3)CC2)nc2c1C(=O)CC(C)C2 (centres undefined) | . | . | . | . | .
Cc1[nH]c2ccccc2c1C(=O)CN1C(=O)NC(C)(c2ccc(Cl)cc2Cl)C1=O (centres undefined) | . | . | 37 | . | .
Cn1ncc(Cl)c1C(=O)N1CCN(c2ccc(Cl)c(Cl)c2)CC1 | . | . | . | . | .
CCOC(=O)c1ccc(NC(=O)c2ccc(OC(C)C)c(OC)c2)cc1 | . | . | . | -32 | .
Cc1ccccc1CNC(=O)C(=O)NCC(c1ccc2c(c1)OCO2)N1CCOCC1 (centres undefined) | . | . | . | . | /
O=[N+]([O-])c1ccc(O)c(C2=NNC(c3ccccc3F)C2)c1 (centres undefined) | . | . | . | -33 | -121
COc1ccc(C(Nc2cc(C)ccn2)c2ccc3ccc(C)nc3c2O)cc1 (centres undefined) | . | . | . | . | -77
NNC(=O)c1ccc(CSc2nc3ccccc3[nH]2)cc1 | . | . | . | . | -56
CCOc1ccc(Cl)cc1S(=O)(=O)n1nnc2ccccc21 | . | . | . | -39 | .
C=C1CC2C(CCC3(C)C2CCC3(O)C(C)=O)C2(C)CCC(=O)C=C12 (centres undefined) | . | . | . | -51 | .
CN1CCN(C(=S)SCC(=O)N2CCCc3ccccc32)CC1 | . | . | . | . | -60.5
COc1ccc(-c2cc3ccc(O)c(CN4CCC(C)CC4)c3oc2=O)cc1OC | . | . | . | . | /
SMILES | D1 PAM | DRD3 agonist | D1 ag | D1 antagonist | D3 antag
CCOC(=O)Cn1c(=O)n(C2CCCCC2)c2nc(-c3ccc(CC)cc3)nc(C(N)=O)c21 | . | . | . | . | /
COc1ccc(NC(=O)C2COc3ccccc3C2)cc1Cl (centres undefined) | . | . | . | . | /
COc1ccccc1NC(=O)c1sc(-c2ccc(Cl)cc2)cc1N | . | . | . | . | /
CCOc1ccccc1N1CCN(S(=O)(=O)c2ccc(C3CCCCC3)cc2)CC1 | . | . | . | . | /
C=CCn1cc([N+](=O)[O-])nc1C | . | . | . | -31.0 | .
Cc1cccc[n+]1CC(=O)/C=C1\N(C)c2ccccc2C1(C)C | . | . | . | . | .
COC(=O)[C@H]1[C@H]2C[C@@H]3c4[nH]c5ccccc5c4CCN3C[C@H]2C[C@@H](OC(=O)c2cc(OC)c(OC)c(OC)c2)[C@@H]1OC | / | . | / | / | /
CCOC(=O)c1cnc2c(Cl)c(Cl)ccc2c1N1CCN(C)CC1 | . | . | . | . | .
Cn1cc(C(=O)[C@@H]2CCc3nc[nH]c3C2)c2ccccc21 | / | . | / | / | /
CCOC(=O)Cn1c(=O)oc2cc(S(=O)(=O)Nc3cccc(C)c3)ccc21 | . | . | . | . | -59
Cc1cc(C)cc(NC(=O)CNS(=O)(=O)c2ccc3nc(C)sc3c2)c1 | . | . | . | . | /
CCOC(=O)C1(Nc2nccs2)Sc2ccccc2NC1=O (centres undefined) | . | . | . | -34 | .
CCCN(CCC)CCNC(=O)c1sc2nc3n(c(=O)c2c1C)CCCCC3 | . | . | . | . | /
CCN(Cc1cccs1)C(=O)c1cccc(S(=O)(=O)N2CCN(C)CC2)c1 | . | . | . | . | .
Cc1ccc(NC(=O)CCC(=O)N2CCSc3ccccc32)cc1 | . | . | . | . | /
COc1ccc(/C=N/NC(=O)c2cccc([N+](=O)[O-])c2)cc1OC(=O)c1ccccc1 | . | . | . | . | ?
C(=C\c1ccccc1)/CN1CCN(C(c2ccccc2)c2nnnn2C2CCCCC2)CC1 (centres undefined) | / | . | / | / | -90.9
CC(=O)Nc1ccc(/C=C(\C#N)C(=O)NCc2ccccc2)cc1 | . | . | . | . | .
Fc1ccccc1SCc1nnc(-c2ccccc2Br)o1 | . | . | . | -65.9 | .
CCOc1ccc(-n2nc(CO)c(C(=O)NCc3ccccn3)n2)cc1 | . | . | . | . | /
COc1cc(OC)c(NC(=O)Nc2ccccc2OCc2cc(=O)n3cc(C)ccc3n2)cc1Cl | . | . | . | . | /
NS(=O)(=O)c1ccc(NC(=O)CSc2nc3ccccc3[nH]2)cc1 | . | . | . | -84 | .
COc1ccc(CC(=O)N/N=C(\C)c2cccnc2)cc1 | . | . | . | . | .
Cc1nnc(NC(=O)c2nc(S(=O)(=O)Cc3ccccc3)ncc2Cl)s1 | . | . | . | . | .
CCN(CCCNC(=O)c1cc2c(-c3cccc(OC)c3)nn(C)c2s1)Cc1ccccc1 | . | . | . | . | -54
SMILES | D1 PAM | DRD3 agonist | D1 ag | D1 antagonist | D3 antag
CCN(c1ccc(OC)cc1)S(=O)(=O)c1ccc(-c2ccc(=O)[nH]n2)o1 | . | . | . | -41.4 | .
N=c1c2c(-c3ccccc3)c(-c3ccccc3)n(Cc3ccco3)c2ncn1CCCO | . | . | 45 | . | .
C/C(=N\O)c1ccc(Cl)cc1Cl | . | . | . | . | .
CCCn1c(Sc2nc3c(c(=O)[nH]c(=O)n3C)n2CCC)nc2c1c(=O)[nH]c(=O)n2C | . | . | . | . | -57
COc1cc2nc(NCCc3ccccc3)n3nc(-c4cccnc4)nc3c2cc1OC | . | . | . | . | /
CC(O)(c1ccc(F)c(F)c1)c1nc(-c2ccc(F)c(Cl)c2)cs1 (centres undefined) | / | . | / | / | .
O=C(NC(c1ccc2c(c1)OCO2)c1ccccn1)C1CCN(CCOc2ccc(Cl)cc2Cl)CC1 (centres undefined) | / | . | / | / | -75
